# Measured values as given in the supplement of paper PMC3334620.
# Over roughly 33,000 sequences, “E-score (-0.5 to 0.5)” has its median near -0.012; the highest 2% begin near 0.27. Only a selection was taken, and the highest values are over-represented in it overall.
# Molecular target: T1, Vhr1 (UniProt P40522)
# T1 sequence: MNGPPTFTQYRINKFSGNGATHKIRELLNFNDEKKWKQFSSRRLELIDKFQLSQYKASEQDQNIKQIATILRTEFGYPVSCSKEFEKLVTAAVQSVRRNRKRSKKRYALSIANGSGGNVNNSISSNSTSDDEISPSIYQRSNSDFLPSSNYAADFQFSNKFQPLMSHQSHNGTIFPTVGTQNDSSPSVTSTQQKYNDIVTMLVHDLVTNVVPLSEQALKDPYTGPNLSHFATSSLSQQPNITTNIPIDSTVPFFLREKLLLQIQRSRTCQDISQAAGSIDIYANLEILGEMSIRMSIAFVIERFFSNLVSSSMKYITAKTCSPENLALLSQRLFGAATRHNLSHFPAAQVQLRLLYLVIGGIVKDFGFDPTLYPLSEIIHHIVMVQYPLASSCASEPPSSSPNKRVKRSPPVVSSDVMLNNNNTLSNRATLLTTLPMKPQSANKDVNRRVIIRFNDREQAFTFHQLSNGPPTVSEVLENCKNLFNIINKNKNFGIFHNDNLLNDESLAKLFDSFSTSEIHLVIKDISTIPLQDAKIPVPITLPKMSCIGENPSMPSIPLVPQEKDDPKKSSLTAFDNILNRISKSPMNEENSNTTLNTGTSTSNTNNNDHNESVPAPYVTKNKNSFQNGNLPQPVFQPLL
# Assay: PBM E-score (8-mer binding enrichment) (E-score (-0.5 to 0.5)); higher = stronger / more preferred TF binding
# Conditions: protein concentration: 200 nM; construct: GST-full length
# Method: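 Universal 'all 10-mer' protein binding microarrays (Agilent AMADID 015681) probed with GST-tagged S. cerevisiae TFs (full-length or DBD) made by in vitro transcription/translation (PURExpress), about 100-200 nM. Bound TF was detected with fluorescent anti-GST. Each ungapped 8-mer (which stands for itself and its reverse complement) is scored by the PBM enrichment score (E-score), a modified Wilcoxon-Mann-Whitney statistic from -0.5 to +0.5, computed with the Universal PBM Analysis Suite. Scale: above 0.35 generally sequence-specific binding.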
row,Sequence,PBM E-score
1,GCACCCAA,-0.0528
2,TCGCTGAA,0.0432
3,GAGGGTGA,0.153
4,GATGACAA,-0.00976
5,ACATCTAC,0.155
6,ACTCGACG,0.269
7,AGAATTAA,-0.301
8,GCGTCAGC,-0.256
9,CTAGGTTC,-0.0959
10,GGGAGTAA,0.0449
11,CGTCGCGA,0.181
12,TCACACCA,0.17
13,AATGATTC,0.406
14,ACACACTG,0.163
15,GACTATAC,0.322
16,ACAATCAT,0.231
17,AAGTGTGT,0.0443
18,CGCGACCC,0.153
19,AGAGTCAA,0.112
20,AACGACGC,-0.0318
21,CCCTACTC,-0.067
22,ATGTAGTC,0.286
23,TGCGCGCA,0.29
24,GCGGTAGC,0.0852
25,AGGGGCGC,0.0808

row,Sequence,PBM E-score
1,AACTACAC,0.0739
2,CTCAATCA,0.33
3,CCAATCAC,0.179
4,GTCTTCAC,-0.058
5,AAGCTGCA,-0.00033
6,AATCTAGC,-0.218
7,ACATGTGG,0.278
8,AACCCGTT,-0.0686
9,GGGAATCA,0.307
10,ATACTATC,0.128
11,GAGTACCA,0.172
12,ATGTAGTG,0.114
13,ACACACCA,0.282
14,GTAGGCGA,0.097
15,AGCGACTA,0.211
16,ACATGAGT,0.279
17,ATGATTTG,0.172
18,CACACATA,0.204
19,AAACGCAC,0.142
20,CGACTCCG,0.391
21,CCCAACAG,-0.0293
22,GGTATGAC,0.231
23,AGCTAGGA,0.117
24,GGAATACA,0.0161
25,CTGCATCC,-0.157

row,Sequence,PBM E-score
1,ACTAAAAT,-0.0643
2,TGTACACA,0.0228
3,GAGGATAA,0.0571
4,AAGCAAGT,-0.0526
5,GCTGGCGA,-0.0575
6,GTCGTCTA,-0.0586
7,GACACCTC,0.0308
8,CTGGTAAC,0.0684
9,CATGTCTC,0.294
10,CATACATA,0.238
11,ACACGGAA,-0.0284
12,CGGATCCA,0.298
13,AGAGTCTG,-0.106
14,CACATGAG,0.065
15,CGAGTCTA,-0.0817
16,ATGAACCG,0.0189
17,AGTACTCA,0.171
18,CCACACTC,-0.0226
19,GTGTCTTA,0.0499
20,ATTTACAA,-0.101
21,CACGACTG,0.178
22,GCTCCTCA,-0.363
23,ACTGACAC,0.0369
24,CACTCATC,0.137
25,CACCCTCC,0.276

row,Sequence,PBM E-score
1,CGAGCAGA,0.0217
2,TAGTAATA,0.191
3,ACATAGTC,0.272
4,AGTGACGG,0.00494
5,ACACATAA,0.119
6,GGACTACA,0.146
7,CGCGGCTC,0.278
8,CATCGATC,0.016
9,ATAAGGGA,-0.137
10,AGTCAGGA,0.355
11,GAGCCAAC,-0.0688
12,CTTCATGA,0.145
13,AGCCAGTG,0.00862
14,AAACACTA,0.0776
15,CGATACGA,-0.0911
16,CGTCACAA,-0.0394
17,ACATAGTA,0.188
18,AATTAATA,0.102
19,CGCGACGC,-0.00297
20,GAAATTTA,-0.157
21,GTGAATCA,0.394
22,CTTGCAAC,0.0737
23,AGCGCGCG,0.0844
24,GGGATTTA,-0.29
25,CTTTAACC,-0.127

row,Sequence,PBM E-score
1,AGACCTTA,0.0612
2,CTAATGAG,0.0521
3,CGTCACAC,-0.021
4,AGACTTGC,-0.249
5,CTTGATTC,0.214
6,ACTATGTA,0.207
7,ACACACTC,0.293
8,AGTCATAT,0.421
9,GTTCATGA,0.142
10,ACTGAGTG,0.0665
11,CCACCTGG,-0.0837
12,ACTCATGG,0.317
13,ATACTACG,-0.0642
14,AACACACC,0.27
15,AACTACTC,0.19
16,GAATCATC,0.437
17,TACGATGA,0.11
18,CCGCAGTA,0.0424
19,AATAATCA,0.203
20,GTGGTTCA,0.254
21,GCAATCAC,0.159
22,CGGCCTCA,0.024
23,GCGAGCAA,-0.12
24,CGGGTGAC,0.143
25,CATGAGGC,-0.159

row,Sequence,PBM E-score
1,AGTCAGCA,0.346
2,AAGCTAGT,-0.0022
3,AATCAGAC,0.201
4,GGACGCTA,-0.324
5,AATCAACA,0.303
6,TAATCGTA,0.114
7,CCCGACCC,0.123
8,AGCTTCTA,-0.278
9,GACAGACC,-0.067
10,CGCTTGTC,-0.0745
11,TCCCGGGA,-0.0779
12,CTACATAC,0.0864
13,GCCTAACA,0.026
14,CCACACCC,0.197
15,CAACAATG,0.168
16,CCCACCCG,0.382
17,TAGTTAAA,0.0419
18,ACCCTCCT,-0.116
19,ACATGAGC,0.0844
20,AGTCAACA,0.19
21,GGATCCGA,-0.0296
22,CCGCGAAG,0.039
23,GCCCACAC,0.069
24,CATGTTCG,0.0242
25,ACACGACT,0.277

row,Sequence,PBM E-score
1,CCCTGCAC,-0.0585
2,CAGTCAAG,0.0145
3,CTAAGGAC,-0.0588
4,CACGTGAC,0.108
5,GCGATTGA,-0.121
6,CATAGTCG,0.238
7,CGATAGGA,0.129
8,CGACTCCC,0.321
9,AACAGCAT,0.0405
10,GAGTATGA,0.228
11,TGACTCAA,0.468
12,CTCCCGCC,0.0303
13,AGAATCCT,-0.231
14,AGGCGTGA,0.019
15,CAACAATC,0.273
16,ACCGCGCG,0.336
17,GACAGACA,0.294
18,AGTGACTA,0.367
19,GGGCTTGA,-0.125
20,CCTCCCCC,-0.19
21,AACGGGCC,-0.204
22,ATCAATCA,0.248
